# Experimental data from paper PMC5540273 (PLoS ONE, 2017).
# “And” between values parts separate entries of the source, which are not always exact repeats. Equal entries are not always repeated. Where two headings read alike, the source gives them in different places.
# How the values were obtained:
# BUB1 = details: concentration: 1 μM, replicates: in singlicate, n = 1
# CAMK1B = details: concentration: 1 μM, replicates: in singlicate, n = 1
# CAMK1D = details: concentration: 1 μM, replicates: in singlicate, n = 1
# CAMK1G = details: concentration: 1 μM, replicates: in singlicate, n = 1
# CAMK1 = details: concentration: 1 μM, replicates: in singlicate, n = 1
# CAMK2A = details: concentration: 1 μM, replicates: in singlicate; n = 1
# CAMK2B = details: concentration: 1 μM, replicates: in singlicate; n = 1
# CAMK2D = details: concentration: 1 μM, replicates: in singlicate; n = 1
# CAMK2G = details: concentration: 1 μM, replicates: in singlicate; n = 1
# CAMK4 = details: concentration: 1 μM, replicates: in singlicate, n = 1
# CAMKK1 = details: concentration: 1 μM, replicates: in singlicate; n = 1
# CAMKK2 = details: concentration: 1 μM, replicates: in singlicate; n = 1
# CASK = details: concentration: 1 μM, replicates: in singlicate, n = 1
# CDC2L1 = system: T1, CDC2L1; details: concentration: 1 μM, replicates: in singlicate, n = 1
# T1 construct: gene CDK11B
# CDC2L2 = details: concentration: 1 μM, replicates: in singlicate, n = 1
# CDC2L5 = system: T2, CDC2L5; details: concentration: 1 μM, replicates: in singlicate, n = 1
# T2 construct: gene CDK13
# CDK11 = system: T3, CDK11; details: concentration: 1 μM, replicates: in singlicate, n = 1
# T3 construct: gene CDK19
# CDK2 = details: concentration: 1 μM, replicates: in singlicate; n = 1
# CDK3 = details: concentration: 1 μM, replicates: in singlicate; n = 1
# CDK4-cyclinD1 = details: concentration: 1 μM, replicates: in singlicate, n = 1
# 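Note: KINOMEscan kinase panel screen.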
smiles,measurement,setting,value
Cc1cccc(-c2nc(Nc3ccc4ncsc4c3)c3ccccc3n2)n1 [GW867588],%Inh,BUB1,47%
same,%Inh,CAMK1B,21%
same,%Inh,CAMK1D,14%
same,%Inh,CAMK1G,0%
same,%Inh,CAMK1,26%
same,%Inh,CAMK2A,0%
same,%Inh,CAMK2B,0%
same,%Inh,CAMK2D,2%
same,%Inh,CAMK2G,9%
same,%Inh,CAMK4,0%
same,%Inh,CAMKK1,0%
same,%Inh,CAMKK2,20%
same,%Inh,CASK,1%
same,%Inh,CDC2L1,0%
same,%Inh,CDC2L2,13%
same,%Inh,CDC2L5,0%
same,%Inh,CDK11,0%
same,%Inh,CDK2,9%
same,%Inh,CDK3,6%
same,%Inh,CDK4-cyclinD1,0%
O=c1cc(N2CCOCC2)nc2n(Cc3cccc(F)c3)ccn12 [GSK2297430],%Inh,BUB1,0%
same,%Inh,CAMK1B,4%
same,%Inh,CAMK1D,15%
same,%Inh,CAMK1G,0%
same,%Inh,CAMK1,4%
same,%Inh,CAMK2A,0%
same,%Inh,CAMK2B,0%
same,%Inh,CAMK2D,0%
same,%Inh,CAMK2G,13%
same,%Inh,CAMK4,11%
same,%Inh,CAMKK1,25%
same,%Inh,CAMKK2,3%
same,%Inh,CASK,0%
same,%Inh,CDC2L1,3%
same,%Inh,CDC2L2,6%
same,%Inh,CDC2L5,0%
same,%Inh,CDK11,0%
same,%Inh,CDK2,7%
same,%Inh,CDK3,1%
same,%Inh,CDK4-cyclinD1,0%
CCn1cnc2c(N)ncnc21 [GW345098],%Inh,BUB1,3%
same,%Inh,CAMK1B,0%
same,%Inh,CAMK1D,10%
same,%Inh,CAMK1G,0%
same,%Inh,CAMK1,9%
same,%Inh,CAMK2A,6%
same,%Inh,CAMK2B,8%
same,%Inh,CAMK2D,0%
same,%Inh,CAMK2G,0%
same,%Inh,CAMK4,1%
same,%Inh,CAMKK1,8%
same,%Inh,CAMKK2,2%
same,%Inh,CASK,31%
same,%Inh,CDC2L1,1%
same,%Inh,CDC2L2,6%
same,%Inh,CDC2L5,0%
same,%Inh,CDK11,0%
same,%Inh,CDK2,0%
same,%Inh,CDK3,1%
same,%Inh,CDK4-cyclinD1,0%
COc1ccc(COc2cc(-n3cnc4ccccc43)sc2C(N)=O)cc1 [GSK1024304],%Inh,BUB1,9%
same,%Inh,CAMK1B,0%
same,%Inh,CAMK1D,6%
same,%Inh,CAMK1G,8%
same,%Inh,CAMK1,7%
same,%Inh,CAMK2A,0%
same,%Inh,CAMK2B,0%
same,%Inh,CAMK2D,0%
same,%Inh,CAMK2G,23%
same,%Inh,CAMK4,0%
same,%Inh,CAMKK1,4%
same,%Inh,CAMKK2,13%
same,%Inh,CASK,0%
same,%Inh,CDC2L1,0%
same,%Inh,CDC2L2,0%
same,%Inh,CDC2L5,0%
same,%Inh,CDK11,22%
same,%Inh,CDK2,0%
same,%Inh,CDK3,9%
same,%Inh,CDK4-cyclinD1,0%
COc1cc2ncn(-c3cc(OCc4sccc4Cl)c(C(N)=O)s3)c2cc1OC [GSK448459],%Inh,BUB1,55%
same,%Inh,CAMK1B,25%
same,%Inh,CAMK1D,0%
same,%Inh,CAMK1G,0%
same,%Inh,CAMK1,4%
same,%Inh,CAMK2A,0%
same,%Inh,CAMK2B,0%
same,%Inh,CAMK2D,2%
same,%Inh,CAMK2G,12%
same,%Inh,CAMK4,0%
same,%Inh,CAMKK1,4%
same,%Inh,CAMKK2,76%
same,%Inh,CASK,12%
same,%Inh,CDC2L1,0%
same,%Inh,CDC2L2,10%
same,%Inh,CDC2L5,0%
same,%Inh,CDK11,9%
same,%Inh,CDK2,0%
same,%Inh,CDK3,8%
same,%Inh,CDK4-cyclinD1,0%
CC(=O)Nc1ccc(COc2ccc(Nc3ccnc4cc(-c5ccccn5)ccc34)cc2)cc1.Cl [GW440148],%Inh,BUB1,5%
same,%Inh,CAMK1B,23%
same,%Inh,CAMK1D,10%
same,%Inh,CAMK1G,7%
same,%Inh,CAMK1,20%
same,%Inh,CAMK2A,0%
same,%Inh,CAMK2B,0%
same,%Inh,CAMK2D,18%
same,%Inh,CAMK2G,21%
same,%Inh,CAMK4,0%
same,%Inh,CAMKK1,4%
same,%Inh,CAMKK2,26%
same,%Inh,CASK,1%
same,%Inh,CDC2L1,12%
same,%Inh,CDC2L2,11%
same,%Inh,CDC2L5,0%
same,%Inh,CDK11,17%
same,%Inh,CDK2,1%
same,%Inh,CDK3,0%
same,%Inh,CDK4-cyclinD1,0%
Fc1ccc(-c2ncn(CCCN3CCOCC3)c2-c2cccnc2)cc1 [SB-211743],%Inh,BUB1,4%
same,%Inh,CAMK1B,0%
same,%Inh,CAMK1D,0%
same,%Inh,CAMK1G,0%
same,%Inh,CAMK1,0%
same,%Inh,CAMK2A,0%
same,%Inh,CAMK2B,0%
same,%Inh,CAMK2D,0%
same,%Inh,CAMK2G,0%
same,%Inh,CAMK4,14%
same,%Inh,CAMKK1,0%
same,%Inh,CAMKK2,0%
same,%Inh,CASK,6%
same,%Inh,CDC2L1,0%
same,%Inh,CDC2L2,0%
same,%Inh,CDC2L5,0%
same,%Inh,CDK11,0%
same,%Inh,CDK2,0%
same,%Inh,CDK3,16%
same,%Inh,CDK4-cyclinD1,0%
CC(C)Oc1ccc2c(-c3ccnc(Nc4ccc(N5CCN(C)CC5)cc4)n3)cnn2n1 [GW696155],%Inh,BUB1,99.4%
same,%Inh,CAMK1B,96.3%
same,%Inh,CAMK1D,97.8%
same,%Inh,CAMK1G,56%
same,%Inh,CAMK1,71%
same,%Inh,CAMK2A,44%
same,%Inh,CAMK2B,31%
same,%Inh,CAMK2D,54%
same,%Inh,CAMK2G,48%
same,%Inh,CAMK4,0%
same,%Inh,CAMKK1,40%
same,%Inh,CAMKK2,44%
same,%Inh,CASK,23%
same,%Inh,CDC2L1,63%
same,%Inh,CDC2L2,51%
same,%Inh,CDC2L5,0%
same,%Inh,CDK11,19%
same,%Inh,CDK2,0%
same,%Inh,CDK3,17%
same,%Inh,CDK4-cyclinD1,94.4%
N#Cc1ccc(-c2cc(-c3c[nH]nc3-c3ccccn3)ccn2)cc1 [GW693028],%Inh,BUB1,34%
same,%Inh,CAMK1B,3%
same,%Inh,CAMK1D,1%
same,%Inh,CAMK1G,0%
same,%Inh,CAMK1,1%
same,%Inh,CAMK2A,0%
same,%Inh,CAMK2B,1%
same,%Inh,CAMK2D,0%
same,%Inh,CAMK2G,13%
same,%Inh,CAMK4,0%
same,%Inh,CAMKK1,0%
same,%Inh,CAMKK2,2%
same,%Inh,CASK,9%
same,%Inh,CDC2L1,0%
same,%Inh,CDC2L2,0%
same,%Inh,CDC2L5,0%
same,%Inh,CDK11,12%
same,%Inh,CDK2,0%
same,%Inh,CDK3,6%
same,%Inh,CDK4-cyclinD1,0%
Cl.Cl.Cl.Fc1ccc(-c2ncn(C3CCNCC3)c2-c2ccnc(Nc3ccccc3)n2)cc1 [SB-238039],%Inh,BUB1; 1 µM,88% and 65%
same,%Inh,CAMK1B; 1 µM,0% and 42%
same,%Inh,CAMK1D; 1 µM,0% and 9%
same,%Inh,CAMK1G; 1 µM,9% and 0%
same,%Inh,CAMK1; 1 µM,7% and 0%
same,%Inh,CAMK2A,0%
same,%Inh,CAMK2B,0%
same,%Inh,CAMK2D,0%
same,%Inh,CAMK2G,0%
same,%Inh,CAMK4; 1 µM,18% and 26%
same,%Inh,CAMKK1,0%
same,%Inh,CAMKK2,0%
same,%Inh,CASK; 1 µM,16% and 0%
same,%Inh,CDC2L1; 1 µM,99.4% and 98.5%
same,%Inh,CDC2L2; 1 µM,99.8% and 98.2%
same,%Inh,CDC2L5; 1 µM,32% and 16%
same,%Inh,CDK11; 1 µM,0% and 2%
same,%Inh,CDK2,0%
same,%Inh,CDK3,0%
same,%Inh,CDK4-cyclinD1; 1 µM,0% and 15%
